Assay [1] concerns Plasmodium falciparum Sir2 (PF13_0152, Sir2A). Kind of assay: Plasmodium falciparum Sir2A binding compounds – biochemical, small-molecule microarray, 635 nm fluorescence, primary screen (AID 1098).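 Note: score merges spot fluorescence intensity with its signal-to-noise ratio.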 Particulars: fluorescence 635 nm, higher = more signal.
Assay [2] in a line: probe aDKK1 binding to arrayed compounds – biochemical, biotinylated probe, 635/667 nm fluorescence, primary screen (AID 1099).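 Note: score merges 667nm spot fluorescence with signal to noise across triplicate slides.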 The following applies: small-molecule microarray, higher = more signal.
The nature of assay [3]: probe aCHRDL2 binding to arrayed compounds – biochemical, biotinylated probe, 635/667 nm fluorescence, primary screen (AID 1100). Particulars: small-molecule microarray, higher = more signal.
Assay [4] in a line: change in splice reporter luminescence, either direction, cell-based, HEK293, spliceosome inhibition project, primary screen (AID 1101).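 Note: HEK293 cells carrying a splicing-competent luciferase reporter gene; test concentration not given here.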 Particulars: HEK293 splicing luciferase reporter, 24 h, higher = more signal, called active from +8 up or from −8 down.
For assay [5], the target named is Fibroblast growth factor 10 (Homo sapiens) (UniProt O15520). Put plainly: compounds binding fibroblast growth factor 10 – biochemical, small-molecule microarray, 635 nm fluorescence, primary screen (AID 1102). The following applies: FGF10 binding, fluorescence 635 nm, higher = more signal.
Fibroblast growth factor 10 (Homo sapiens), sequence (O15520 whole entry, looked up): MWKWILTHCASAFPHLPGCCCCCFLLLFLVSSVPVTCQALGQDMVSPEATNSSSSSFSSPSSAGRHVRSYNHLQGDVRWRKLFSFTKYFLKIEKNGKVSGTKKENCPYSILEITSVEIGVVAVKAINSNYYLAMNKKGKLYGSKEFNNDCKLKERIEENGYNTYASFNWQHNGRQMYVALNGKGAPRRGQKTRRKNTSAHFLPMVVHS
In assay [6] the test system is glycogen synthase kinase-3 (GSK3A per assay name; protocol says GSK3B). Put plainly: compounds binding glycogen synthase kinase-3 – biochemical, small-molecule microarray, 635 nm fluorescence, GSK3A, primary screen (AID 1103). Note: the record names both GSK3A and GSK3B. The following applies: fluorescence 635 nm, higher = more signal.
Assay [7] addresses Epidermal growth factor receptor (Homo sapiens) (UniProt P00533). Kind of assay: compounds binding epidermal growth factor receptor – biochemical, small-molecule microarray, 635 nm fluorescence, primary screen (AID 1104).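 Note: score merges 667 nm emission intensity with spot signal to noise over triplicate slides.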 The following applies: EGFR binding, higher = more signal.
Assay [8] addresses Follistatin-related protein 3 (Homo sapiens) (UniProt O95633). Kind of assay: compounds binding follistatin-related protein 3 – biochemical, small-molecule microarray, 635 nm fluorescence, primary screen (AID 1105).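 Note: score merges emission near 667 nm and signal to noise per printed spot across three slides.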 Particulars: FSTL3 binding, higher = more signal.
In assay [9] the target is Dickkopf-related protein 1 (Homo sapiens) (UniProt O94907). Put plainly: small molecules binding DKK1 protein – biochemical, small-molecule microarray, 635 nm fluorescence scan, primary screen (AID 1106).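 Note: score merges emission near 667 nm with signal to noise over three replicate slides.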 The following applies: higher = more signal.
Dickkopf-related protein 1 (Homo sapiens), sequence (O94907 whole entry, looked up): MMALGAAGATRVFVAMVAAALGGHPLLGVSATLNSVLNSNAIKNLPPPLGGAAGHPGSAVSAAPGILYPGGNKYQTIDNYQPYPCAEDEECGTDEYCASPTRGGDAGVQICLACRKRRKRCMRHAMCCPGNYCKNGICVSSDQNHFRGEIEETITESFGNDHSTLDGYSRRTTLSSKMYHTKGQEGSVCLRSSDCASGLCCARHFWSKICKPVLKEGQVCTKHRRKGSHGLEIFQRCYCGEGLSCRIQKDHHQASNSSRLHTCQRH
For assay [10], the system named is Inhibin beta A chain (activin A). Put plainly: small molecules binding activin A – biochemical, small-molecule microarray, 635 nm fluorescence scan, primary screen (AID 1107).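 Note: mouse activin A protein probed at 4.33 µg/mL on printed slides; score merges bound-protein fluorescence near 667 nm with spot signal-to-noise.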 The following applies: INHBA, higher = more signal.
Assay [11] has as its system Human papillomavirus type 1a protein E7 (residues 44-93). Put plainly: small molecules binding HPV E7 44-93 – biochemical, small-molecule microarray, residues 44-93, 635 nm fluorescence, primary screen (AID 1108).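 Note: E7 fragment applied at 1 µg/mL in TBST for 1 h at 4 C; score combines spot fluorescence with its signal to noise ratio.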 Particulars: fluorescence 635 nm, higher = more signal.
Assay [12] can be described thus: hepatitis C replication reporter changes, two-sided – Huh7 cells, luciferase reporter, HCV replication inhibitor project, primary screen (AID 1109).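 Note: huh7 hepatoma cells harbouring a luciferase neomycin HCV replicon reporter; luciferase luminescence as measure of HCV replicon replication; test concentration not given here.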 Particulars: Huh7 HCV replicon luciferase reporter, 48 h; higher = more signal. On the technique in general: Reporter assays use an easily measured gene product as a stand-in for the process of interest.
The target of assay [13] is Left-right determination factor 2 (Homo sapiens) (UniProt O00292). Kind of assay: small molecules binding LEFTY2 protein – biochemical, small-molecule microarray, 635 nm fluorescence scan, primary screen (AID 1110). The following applies: higher = more signal.
Left-right determination factor 2 (Homo sapiens), sequence (O00292 whole entry, looked up): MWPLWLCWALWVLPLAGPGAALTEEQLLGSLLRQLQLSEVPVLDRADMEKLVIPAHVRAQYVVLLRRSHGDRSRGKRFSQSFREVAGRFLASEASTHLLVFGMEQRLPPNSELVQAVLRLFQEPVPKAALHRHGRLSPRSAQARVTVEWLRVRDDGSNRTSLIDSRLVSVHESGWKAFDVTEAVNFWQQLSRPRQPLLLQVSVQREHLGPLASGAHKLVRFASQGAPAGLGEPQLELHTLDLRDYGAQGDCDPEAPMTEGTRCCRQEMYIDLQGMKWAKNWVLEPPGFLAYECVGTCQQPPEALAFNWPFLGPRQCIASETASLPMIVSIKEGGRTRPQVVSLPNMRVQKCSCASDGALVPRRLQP
Assay [14] deals with Calmodulin-1 (Homo sapiens) (UniProt P0DP23). Kind of assay: small molecules binding calmodulin-1 with EGTA – biochemical, small-molecule microarray, Cy5-labelled CALM1, profiling panel (AID 1111).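 Note: labelled calmodulin applied in Tris saline Tween buffer holding calcium plus EGTA and DTT.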 Particulars: Cy5-CALM1 binding fluorescence, higher = more signal.
Assay [15] has the same target. Put plainly: small molecules binding Ca-loaded calmodulin-1 – biochemical, small-molecule microarray, Cy5-labelled CALM1, plus calcium, artefact control for SMM control-protein annotation, profiling panel (AID 1112).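 Note: score merges spot fluorescence with signal to noise from triplicate slides.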 The following applies: Cy5-CALM1 binding fluorescence, higher = more signal.
Assay [16] in a line: probe aWnt5a binding to arrayed compounds – biochemical, biotinylated probe, 635/667 nm fluorescence, primary screen (AID 1113).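 Note: score merges 667 nm fluorescence intensity with signal-to-noise per printed feature.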 The following applies: small-molecule microarray, higher = more signal.
Assay [17] can be described thus: probe aShh binding to arrayed compounds – biochemical, biotinylated probe, 635/667 nm fluorescence, primary screen (AID 1114).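 Note: probe is biotin-labelled aShh protein from a stem cell growth factor screen; measures binding of labelled protein to compounds printed on the slide; score merges feature fluorescence at 667 nm with signal-to-noise.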 The following applies: small-molecule microarray, higher = more signal.
Assay [18] is described as follows: probe aNog binding to arrayed compounds – biochemical, biotinylated probe, 635/667 nm fluorescence, primary screen (AID 1115).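 Note: probe is biotinylated aNog protein used at 0.15 µg/mL for 1 h at 4 C; z-score combines 667 nm fluorescence of each spot with its signal to noise.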 Particulars: small-molecule microarray, higher = more signal.
The target of assay [19] is Torsin-1A-interacting protein 1 (Homo sapiens) (UniProt Q5JTV8). Put plainly: compound microarray binding of lysate hLAP1 – cell lysate, small-molecule microarray, COS7 lysate, 635/667 nm fluorescence, primary screen (AID 1116). The following applies: 635 nm fluorescence, higher = more signal.
Torsin-1A-interacting protein 1 (Homo sapiens), sequence (Q5JTV8 whole entry, looked up): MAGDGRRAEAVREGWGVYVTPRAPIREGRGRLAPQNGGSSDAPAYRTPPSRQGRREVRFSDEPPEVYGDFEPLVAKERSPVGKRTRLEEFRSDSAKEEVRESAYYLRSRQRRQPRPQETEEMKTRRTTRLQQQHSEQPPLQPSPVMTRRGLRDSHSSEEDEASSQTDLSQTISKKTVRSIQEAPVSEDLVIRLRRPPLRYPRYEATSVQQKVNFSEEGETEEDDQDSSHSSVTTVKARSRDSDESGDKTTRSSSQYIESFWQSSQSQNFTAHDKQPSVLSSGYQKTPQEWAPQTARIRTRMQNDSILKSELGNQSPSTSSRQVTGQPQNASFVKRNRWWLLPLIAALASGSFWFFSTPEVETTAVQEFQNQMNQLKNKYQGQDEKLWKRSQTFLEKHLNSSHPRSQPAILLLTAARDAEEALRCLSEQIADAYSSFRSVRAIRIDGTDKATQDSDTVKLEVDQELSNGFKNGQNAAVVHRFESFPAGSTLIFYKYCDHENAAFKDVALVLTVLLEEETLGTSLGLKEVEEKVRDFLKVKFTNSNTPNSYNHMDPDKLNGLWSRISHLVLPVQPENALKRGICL
Assay [20] has as its target Alpha-bungarotoxin (Bungarus multicinctus) (UniProt P60615). Kind of assay: compounds binding labelled alpha-BTX control protein – biochemical, small-molecule microarray, Alexa647 label, 635/667 nm fluorescence, artefact control for SMM control protein annotation, profiling panel (AID 1117). Particulars: alpha-BTX-A647 binding fluorescence, higher = more signal.

Activity calls are given as the source filed them.

Epidermal growth factor receptor (Homo sapiens), sequence (P00533 whole entry, looked up): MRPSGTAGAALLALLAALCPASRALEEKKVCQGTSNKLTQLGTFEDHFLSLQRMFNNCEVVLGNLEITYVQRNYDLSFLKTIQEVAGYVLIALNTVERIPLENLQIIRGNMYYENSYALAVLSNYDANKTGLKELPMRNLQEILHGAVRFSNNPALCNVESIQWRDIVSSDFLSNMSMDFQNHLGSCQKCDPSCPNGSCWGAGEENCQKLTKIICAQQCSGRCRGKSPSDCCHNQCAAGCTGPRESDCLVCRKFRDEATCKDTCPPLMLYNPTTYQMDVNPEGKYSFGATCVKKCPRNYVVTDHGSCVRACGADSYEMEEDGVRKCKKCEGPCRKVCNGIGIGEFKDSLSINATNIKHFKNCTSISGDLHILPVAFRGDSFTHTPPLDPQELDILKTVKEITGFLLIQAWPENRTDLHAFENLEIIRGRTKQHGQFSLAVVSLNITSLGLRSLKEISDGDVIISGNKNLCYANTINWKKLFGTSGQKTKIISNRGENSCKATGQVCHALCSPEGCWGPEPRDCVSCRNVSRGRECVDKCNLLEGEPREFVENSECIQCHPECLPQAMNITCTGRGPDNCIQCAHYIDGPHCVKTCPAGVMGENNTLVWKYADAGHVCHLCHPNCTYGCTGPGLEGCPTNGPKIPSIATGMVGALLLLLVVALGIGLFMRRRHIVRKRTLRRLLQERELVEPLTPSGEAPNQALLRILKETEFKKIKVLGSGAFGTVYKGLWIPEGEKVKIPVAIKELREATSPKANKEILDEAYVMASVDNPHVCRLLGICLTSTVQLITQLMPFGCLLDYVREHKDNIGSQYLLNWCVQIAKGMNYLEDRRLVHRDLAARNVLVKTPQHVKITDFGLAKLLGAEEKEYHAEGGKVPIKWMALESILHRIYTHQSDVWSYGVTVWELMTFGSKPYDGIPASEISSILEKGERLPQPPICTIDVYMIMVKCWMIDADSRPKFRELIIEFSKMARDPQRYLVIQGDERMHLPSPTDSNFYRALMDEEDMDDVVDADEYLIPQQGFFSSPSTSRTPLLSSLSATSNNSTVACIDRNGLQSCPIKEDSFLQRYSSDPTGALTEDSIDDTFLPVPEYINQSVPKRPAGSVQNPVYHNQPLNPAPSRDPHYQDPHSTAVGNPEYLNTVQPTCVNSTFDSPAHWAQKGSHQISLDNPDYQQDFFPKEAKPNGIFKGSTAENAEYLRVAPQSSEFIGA
Follistatin-related protein 3 (Homo sapiens), sequence (O95633 whole entry, looked up): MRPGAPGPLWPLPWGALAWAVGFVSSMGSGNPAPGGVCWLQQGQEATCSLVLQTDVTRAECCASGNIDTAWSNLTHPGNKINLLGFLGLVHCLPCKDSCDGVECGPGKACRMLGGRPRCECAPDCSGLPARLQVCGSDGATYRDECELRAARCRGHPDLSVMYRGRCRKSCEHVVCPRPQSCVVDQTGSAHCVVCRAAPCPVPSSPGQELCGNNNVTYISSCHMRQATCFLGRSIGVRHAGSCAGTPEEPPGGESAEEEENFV
Alpha-bungarotoxin (Bungarus multicinctus), sequence (P60615 whole entry, looked up): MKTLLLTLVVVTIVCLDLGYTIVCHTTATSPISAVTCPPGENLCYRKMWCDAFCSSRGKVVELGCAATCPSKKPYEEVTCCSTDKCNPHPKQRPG

For `COc1ccc([Si](C)(C)[C@H]2[C@H](CC(=O)N3Cc4ccccc4C[C@H]3CO)O[C@@]3(C(=O)N(Cc4ccc(N5C(=O)c6cccc7cccc5c67)cc4)c4ccccc43)[C@@H]2C)cc1`, the composite z-score was 0.959 in assay [1]; -0.247 in assay [2]; -0.0288 in assay [3]; 0.884 in [5]; 1.28 in [6]; 0.868 in assay [7]. The composite z-score in assay [8] was 1.31; in assay [9], 0.879; in assay [10] it was 0.473; in [11] it was 1.3; in assay [13], 0.952; in assay [14], 0.732. The composite z-score in assay [15] was 0.049; in [16], -0.124; in assay [17] it was -0.279; in assay [18] it was -0.49; in assay [19], 1.65; in [20], 0.609. In addition, the z-score in [4] was -0.91 (inactive); in [12], -3.26.
`C=CCN1C(=O)[C@@]2(O[C@@H](CCO)[C@H]([Si](C)(C)c3ccc(OC)cc3)[C@H]2C)c2cc(N3CCOC3=O)ccc21`: the composite z-score in assay [1] is 0.392; in [2] it was 0.0757; in assay [3], 0.213; in [5] it was -0.0196; in [6], 0.612; in assay [7], -0.114. For the same molecule, the composite z-score in assay [8] is 0.0282; in [9] it was -0.381; in assay [10] it was -0.171; in assay [11], 1.31; in assay [13] it was -0.135; in assay [14], 0.278. Besides, the composite z-score in assay [15] was 0.444; in assay [16], -0.0981; in assay [17], -0.243; in assay [18], -0.0239; in assay [19], 0.878; in [20], 0.105. For the same molecule, the z-score was -0.887 (inactive) in assay [4] and -4.84 in [12].
In the case of `O=C(CS)NCCCCCCNC(=O)[C@@H]1C[C@@H]2C(=O)NCC(=O)N2[C@@H]1c1ccc(O)cc1`, the composite z-score is 1.57 in assay [1]; -0.11 in assay [2]; 0.592 in assay [3]; -0.297 in [5]; -0.135 in [6]; -0.395 in assay [7]. In addition, the composite z-score was -0.586 in assay [8]; -0.262 in [9]; -0.716 in assay [10]; -1.1 in assay [11]; -0.601 in assay [13]; 1.16 in assay [14]. In addition, the composite z-score in assay [15] is 0.754; in assay [16], -0.239; in assay [17], -0.0035; in assay [18], 0.0595; in assay [19], -0.549; in [20], -1.04. Besides, the z-score in assay [4] is -1.65 (inactive); in assay [12], 0.394.
Regarding `COCCOC(=O)N1C(=O)[C@@]2(c3cc(C#CCC(C(=O)OC)C(=O)OC)ccc31)[C@H](c1ccc(O)cc1)N1[C@H](c3ccccc3)[C@H](c3ccccc3)OC(=O)[C@H]1[C@@H]2C(=O)NC[C@H](O)c1ccccc1`, the composite z-score in [1] stood at 0.542; in [2], 0.362; in assay [3] it was 0.181; in assay [5], 0.681; in assay [6], 0.882; in assay [7], 0.335. Further, the composite z-score in assay [8] turned out to be 0.602; in assay [9] it was 0.148; in assay [10], 0.466; in assay [11], 1.33; in assay [13], 0.485; in [14], 1.91. For the same molecule, the composite z-score in assay [15] was 0.67; in [16], -0.0172; in assay [17], -0.147; in assay [18] it was -0.346; in assay [19], 1.06; in assay [20] it was 0.353. Further, the z-score is 0.579 (inactive) in assay [4] and -0.496 in assay [12].
For `[N-]=[N+]=Nc1ccccc1C[C@]1(C(=O)NCc2ccccc2)COC(c2ccc(OCCCO)cc2)=N1`, the composite z-score was 1.26 in [1]; 0.187 in assay [2]; 0.869 in assay [3]; 1.16 in assay [5]; 1.23 in assay [6]; -0.404 in [7]. For the same molecule, the composite z-score in assay [8] is 1.01; in assay [9], -0.537; in assay [10], 0.386; in [11], 1.4; in [13], -0.576; in [14], 0.575. Besides, the composite z-score in assay [15] is 0.154; in [16], 0.0004; in [17] it was -0.167; in assay [18], 0.919; in [19], 1.42; in [20] it was 1.04. Besides, the z-score in assay [4] is 0.439 (inactive); in assay [12] it was -3.22.
For the molecule `CC(C)C(=C=CC[C@H](O)c1cccc(OCCO)c1)CCO`, the composite z-score in assay [1] was 0.899; in [2], -0.363; in assay [3] it was -0.148; in [5], 1.18; in [6] it was -0.739; in assay [7], -0.209. Further, the composite z-score was -0.0067 in assay [8]; -0.264 in assay [9]; 0.148 in assay [10]; 0.133 in [11]; -0.0916 in assay [13]; -0.427 in [14]. Moreover, the composite z-score was -0.224 in [15]; -0.0165 in assay [16]; 0.201 in [17]; -0.272 in assay [18]; 0.0879 in [19]; 0.115 in assay [20]. Also, the z-score is -1.02 (inactive) in [4] and 0.121 in assay [12].

Values taken from PubChem BioAssay.
